miR122 inh: miR-122 suppressors via Renilla sensor increase, primary screen, cell-based, Huh7 psiCHECK-miR122, Renilla luciferase, single point | activation, % at 12.5 µM | 340,000 tested, 0.14% active | 48 h | AID 623901, 2012;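 active = mean activation of 30% or more, with every replicate also reaching 30%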;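 note: 0% = median of neutral control wells and 100% = median of positive control wells; higher luciferase signal means stronger suppression of miR-122 activity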
Active calls of the source: *. Many of the other results were omitted from the sample, so hits are more common in it than they were.

SMILES	miR122 inh
C[C@@H]1CN([C@H](C)CO)S(=O)(=O)c2ccc(C3=CCCC3)cc2O[C@@H]1CN(C)C(=O)Cc1ccncc1	33*
COCC(=O)N(C)C[C@@H]1Oc2cc(Br)ccc2S(=O)(=O)N([C@H](C)CO)C[C@@H]1C	0
CO[C@H]1CN(C)C(=O)c2cc(NS(=O)(=O)c3ccccc3)ccc2OC[C@@H](C)N(C)C[C@H]1C	-1
C[C@H]1CN([C@@H](C)CO)S(=O)(=O)c2ccc(C#Cc3ccc(F)cc3)cc2O[C@@H]1CN(C)S(=O)(=O)c1cn(C)cn1	-44
C[C@@H]1CN([C@H](C)CO)C(=O)c2cc(C#CC3(O)CCCC3)cnc2O[C@H]1CN(C)S(=O)(=O)c1ccc(F)cc1	-1
Cc1cc(CN(C)C(=O)c2cc(COc3ccc4ncccc4c3)on2)on1	35*
CCCNC(=O)N(C)C[C@@H]1Oc2cc(C#CCOC)ccc2S(=O)(=O)N([C@@H](C)CO)C[C@@H]1C	7
C[C@@H]1CN([C@@H](C)CO)S(=O)(=O)c2ccc(C#Cc3ccc(F)cc3)cc2O[C@@H]1CN(C)S(=O)(=O)c1cn(C)cn1	-74
C[C@@H]1CN([C@@H](C)CO)C(=O)c2cc(C#Cc3ccccn3)cnc2O[C@H]1CN(C)CC1CCOCC1	-3
COc1ccccc1-c1ccc2c(c1)O[C@@H](CN(C)C(=O)c1ccncc1)[C@H](C)CN([C@H](C)CO)S2(=O)=O	-1
Cc1cccc(NC(=O)Nc2ccc3c(c2)C(=O)N(C)[C@@H]2CC[C@@H](CC(=O)NCc4ccccc4Cl)O[C@H]2CO3)c1	55*
C[C@H](CO)N1C[C@H](C)[C@H](CN(C)C(=O)C2CCCCC2)Oc2ncc(-c3cccc(C#N)c3)cc2C1=O	-2
C[C@@H]1CN([C@H](C)CO)S(=O)(=O)c2ccc(-c3ccncc3)cc2O[C@H]1CN(C)C(=O)C1CC1	-13
CCCNC(=O)N(C)C[C@@H]1Oc2ncc(C#CCC(C)C)cc2C(=O)N([C@H](C)CO)C[C@@H]1C	0
CC1(C)CC(=O)c2cnc(NC(=O)c3ccco3)nc2C1	38*
COCC(=O)N(C)C[C@@H]1Oc2ncc(C#Cc3ccccc3OC)cc2C(=O)N([C@H](C)CO)C[C@@H]1C	4
Cc1cc(C)cc(N=c2c([N+](=O)[O-])nn(-c3ccc4c(c3)OCCO4)n2O)c1	42*
COc1cccc(NS(=O)(=O)c2cc(C)sc2C)c1	-121
CCCN(C)C[C@H]1Oc2cc(C#CC3CC3)ccc2S(=O)(=O)N([C@H](C)CO)C[C@H]1C	-34
COc1ccc(OC)c(S(=O)(=O)Nc2ccc(C(C)=O)cc2)c1	-100
COc1ccc(NC(=O)N(C)C[C@H]2Oc3ccc(NC(=O)Nc4ccc(C(F)(F)F)cc4)cc3CC(=O)N([C@@H](C)CO)C[C@H]2C)cc1	-201
CN1C(=O)c2cc(NC(=O)c3ccc(C(F)(F)F)cc3)ccc2OC[C@H]2O[C@H](CC(=O)NC3Cc4ccccc4C3)CC[C@@H]21	63*
COc1cccc(-c2cnc3c(c2)C(=O)N([C@@H](C)CO)C[C@H](C)[C@H](CN(C)Cc2ccccc2)O3)c1	-11
CO[C@@H]1CN(C)C(=O)c2ccc(NC(=O)C3CCC3)cc2OC[C@@H](C)NC[C@H]1C	0
C[C@@H]1CN([C@H](C)CO)C(=O)c2cc(/C=C/c3ccccc3)cnc2O[C@H]1CN(C)C(=O)C1CCOCC1	-1
SMILES	miR122 inh
C[C@@H]1CN([C@@H](C)CO)C(=O)c2cc(C#CCc3ccccc3)cnc2O[C@@H]1CN(C)CC1CCOCC1	0
CCCC(=O)Nc1ccc2c(c1)C(=O)N(C)C[C@@H](OC)[C@H](C)CN(CCC)[C@H](C)CO2	-1
CC(C)CC#Cc1cnc2c(c1)C(=O)N([C@H](C)CO)C[C@H](C)[C@@H](CN(C)C(=O)Nc1ccccc1F)O2	3
COc1ccc(C(=O)Nc2ccc3c(c2)OC[C@H](C)N(C)C[C@@H](C)[C@@H](OC)CN(C)C3=O)cc1	0
CCC(=O)N(C)C[C@@H]1Oc2cc(-c3cccnc3)ccc2S(=O)(=O)N([C@@H](C)CO)C[C@H]1C	-19
CO[C@H]1CN(C)C(=O)c2ccc(NC(=O)Nc3ccc(F)cc3)cc2OC[C@H](C)NC[C@H]1C	-2
Cc1cccc(NS(=O)(=O)c2cccc(C(=O)N3CCCCCCC3)c2)c1	-163
C[C@@H]1CN([C@@H](C)CO)S(=O)(=O)c2ccc(-c3ccccc3)cc2O[C@@H]1CN(C)C(=O)c1ccc2c(c1)OCO2	44*
O=C(Nc1ccc(CN2CCOCC2)cc1)c1ccc(-c2ccc(Cl)cc2Cl)o1	34*
C[C@@H]1CN([C@H](C)CO)C(=O)c2cc(C#CCC3CCCC3)cnc2O[C@@H]1CN(C)Cc1ccccn1	-14
O=C(NCCCN1CCN(Cc2ccccc2)CC1)c1nnc(Cc2c(F)cccc2Cl)o1	-103
C[C@@H]1CN([C@@H](C)CO)S(=O)(=O)c2ccc(-c3ccc(C#N)cc3)cc2O[C@H]1CN(C)C(=O)C1CC1	-37
C[C@H]1CN([C@@H](C)CO)S(=O)(=O)c2ccc(C#CC3CC3)cc2O[C@H]1CN(C)Cc1ccccn1	1
C[C@H](O)C#Cc1ccc2c(c1)O[C@@H](CN(C)C)[C@@H](C)CN([C@H](C)CO)S2(=O)=O	3
COc1ccc(NS(=O)(=O)c2cccc(NC(=O)COc3ccccc3[N+](=O)[O-])c2)cc1	-146
